The source of these data is PubChem BioAssay (NCI).

Holding throughout (test): NCI-60 one-dose screen, 48 h (100 = growth as untreated, 0 = no growth, -100 = all killed)
Conditions in all cases: 10 µM

For experiment [1], the system named is HT29 colon.
The subject of experiment [2] is SNB-75 CNS.
Experiment [3] concerns SNB-19 CNS.
The test system of experiment [4] is U251 CNS.
Experiment [5] deals with PC-3 prostate.
The test system of experiment [6] is SK-MEL-5 melanoma.
Experiment [7] relates to UACC-62 melanoma.
Experiment [8] deals with LOX IMVI melanoma.
The test system of experiment [9] is SK-MEL-28 melanoma.
For experiment [10], the system named is SK-MEL-2 melanoma.
In experiment [11] the test system is EKVX NSCLC.
In experiment [12] the test system is SN12C renal.
Experiment [13] deals with UO-31 renal.
For experiment [14], the system named is TK-10 renal.
For experiment [15], the system named is ACHN renal.
Experiment [16] relates to CAKI-1 renal.
Experiment [17] relates to A498 renal.
In experiment [18] the test system is CCRF-CEM leukemia.
In experiment [19] the test system is MOLT-4 leukemia.

About 83,000 compounds went through this panel and 20% of them were active in at least one assay; those are over-represented in the sample as a whole.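 Step 1: grow cells in 96-well plates. Step 2: add test compound at a single concentration. Step 3: incubate 48 h. Step 4: record percent growth.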 A number with no mark means an inactive call. Active and inactive are the calls of the source. Rule for the calls: active = growth percent below 10; inactive = the rest.

For the compound `CC1(C)[C@@H](NCO)CC[C@]2(C)[C@H]3C(=O)C=C4[C@@H]5C[C@](C)(CO)CC[C@]5(C)CC[C@@]4(C)[C@]3(C)CC[C@@H]12`, the growth was 13.9% in experiment [1]; 106% in experiment [2]; 70.1% in experiment [3]; 18.9% in experiment [4]; 31.3% in experiment [5]; 61% in experiment [6]. Also, the growth in experiment [7] is 50.2%; in experiment [8] it was -74.8% (active); in experiment [9] it was -29.5% (active); in [10], 94.6%; in experiment [11], 75.5%; in experiment [12], 72%. Besides, the growth was 54.9% in experiment [13]; 107% in experiment [14]; 63.1% in [15]; 59.1% in experiment [16]; 140% in experiment [17]; 70.3% in experiment [18]. For the same compound, the growth in experiment [19] is 16.5%.
With `CC(C)Sc1nc(NC2CC2)c(C#N)c(-c2ccccc2)n1`, the growth in experiment [1] was 87.3%; in experiment [2] it was 81.3%; in experiment [3], 25.7%; in experiment [4] it was 50.6%; in [5], 83%; in [6], 93.1%. The growth in experiment [7] was 87.1%; in experiment [8], 80.2%; in experiment [9], 110%; in experiment [10], 97.7%; in [11] it was 77.4%; in experiment [12], 77.5%. Besides, the growth is 79.4% in [13]; 92.9% in experiment [14]; 53.5% in experiment [15]; 56.8% in [16]; 99.3% in [17]; 96.3% in experiment [18]. Also, the growth in experiment [19] was 102%.
As for `Cc1ccc(C(=O)Nc2ccc(-n3c(C)nc4c(cnn4-c4ccccc4)c3=O)cc2)cc1`, the growth is 71.2% in experiment [1]; 82.8% in experiment [2]; 82.1% in [3]; 90% in [4]; 71.6% in [5]; 7.05% (active) in experiment [6]. Moreover, the growth in experiment [7] was 60.8%; in [8], 67.2%; in experiment [9], 80.7%; in experiment [10], 78.3%; in [11], 30.5%; in experiment [12] it was 73.3%. The growth in experiment [14] was 82.3%; in experiment [15], 61.8%; in experiment [16], 72.4%; in experiment [17], 87.3%; in [18], 46.3%; in [19], 34.3%.
Consider `CC(C)(C)Nc1nc2cc(Cl)c(Cl)cc2nc1S(C)(=O)=O`, for which the growth in experiment [1] is 47.4%; in experiment [2] it was 45.1%; in experiment [3], 102%; in [4] it was 68.7%; in experiment [5], 54%; in experiment [6] it was -17.4% (active). The growth in experiment [7] is 52.9%; in [8], -98% (active); in experiment [10], 37.2%; in [11], 58.1%; in [12], 20.1%; in experiment [13] it was 90%. Further, the growth in experiment [14] was 99.8%; in experiment [15] it was 56.3%; in experiment [16] it was 53.2%; in experiment [17] it was 142%; in [18], -17.9% (active); in [19] it was -3.12% (active).
`CN1CCN(c2ccc(C(=O)/C=C/c3cc(C(F)(F)F)ccc3Cl)cc2)CC1`: the growth in [1] was 0.637% (active); in experiment [2], 42.9%; in experiment [3], -99.2% (active); in experiment [4] it was -74.5% (active); in [5], -40.3% (active); in [6], -90.6% (active). The growth was -79.9% (active) in [7]; -100% (active) in [8]; -91.9% (active) in [11]; -90.1% (active) in experiment [12]; -99.2% (active) in experiment [13]; -94.4% (active) in experiment [14]. Further, the growth was -96.8% (active) in experiment [15], -49.7% (active) in experiment [17], 2.2% (active) in experiment [18] and 2.26% (active) in experiment [19].
With `COc1ccc(NC(=O)CSc2nnc(-c3ccc4nc(-c5ccc(Cl)cc5)[nH]c4c3)o2)cc1`, the growth in experiment [1] is 34.6%; in [2], 112%; in experiment [3] it was 33.7%; in [4], -15.3% (active); in [5] it was 51.9%; in experiment [6] it was 16.1%. Moreover, the growth was 7.61% (active) in [7]; 16.6% in experiment [8]; 10.1% in experiment [9]; 107% in experiment [10]; 98.8% in experiment [11]; 29.1% in [12]. Moreover, the growth in [13] is 63.9%; in experiment [14], 121%; in experiment [15] it was 63.8%; in experiment [16], 83.6%; in experiment [17], 132%; in experiment [18], 67.5%. In addition, the growth in experiment [19] is 30.4%.
Consider `CCCn1c(=O)c2[nH]c(-c3ccc(OCc4nc5ccc(C#N)cc5[nH]4)cc3)nc2n(CCC)c1=O`, for which the growth in [1] is 88.5%; in experiment [2], 84.9%; in [3] it was 80.8%; in experiment [4], 70.6%; in experiment [5] it was 55.4%; in experiment [6] it was 83.4%. Also, the growth is 49.2% in experiment [7]; 46.5% in [8]; 90.8% in experiment [9]; 96.8% in [10]; 80.6% in experiment [11]; 76.5% in experiment [12]. Moreover, the growth was 67.8% in experiment [13]; 107% in experiment [14]; 70.4% in experiment [15]; 89.6% in experiment [16]; 79.1% in experiment [17]; 83.6% in [18]. The growth in experiment [19] was 75.6%.
Regarding `Nc1nnc(-c2c[nH]c3ccc(F)cc23)c(-c2c[nH]c3ncccc23)n1`, the growth in experiment [1] is 59.5%; in experiment [2] it was 29.1%; in experiment [3], 33.9%; in experiment [4], 37.6%; in experiment [5], 67.5%; in experiment [6] it was 63.7%. Further, the growth in [7] is 51.7%; in experiment [9], 71.3%; in [10], 93.7%; in experiment [11] it was 65.1%; in experiment [12], 46.9%; in experiment [13] it was 37.9%. The growth in [14] was 82.9%; in experiment [15], 51.6%; in [16], 33.9%; in experiment [17], 104%; in [18], 61.6%; in [19], 48.8%.
